High-throughput results from PubChem.
This is a sample that favours compounds with a hit; in the whole collection about 0.43% have one here.
GAA inh – qHTS Assay for Inhibitors of Human alpha-Glucosidase as a Potential Chaperone Treatment of Pompe Disease. Lysosomal alpha-glucosidase (Homo sapiens), P10253. purified human GAA, 4-MU-alpha-glucoside fluorescence. Potency, µM (doses to about 76.9 µM), for the others: at the top dose activity change, negative = inhibition, usual class: inhibitors. actives 0.005% (n = 200,000). AID 1466, 2008;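 also: potency is read from the fitted curve at half-maximal effect; plate controls were uninhibited enzyme wells for no effect and no-enzyme background for full effect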
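qHTS format, compound range up to 77 uM. Human lysosomal enzyme at 4 nM, 400 uM 4-MU glucoside substrate, pH 5.0, 20 min room temperature; fluorescence after alkaline stop gives activity normalized to controls.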
aGal spleen mod – qHTS Assay for Inhibitors and Activators of Human alpha-Galactosidase From Spleen Homogenate. human spleen homogenate, 4MU-alpha-Gal fluorescence, 40 min. actives 0.008% (n = 240,000). Potency, µM (titrated, usually from 80 µM), inactives show at the top dose activity change, negative = inhibition, most hits filed as inhibitors. AID 2107, 2009;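 also: potency is read from the fitted curve at half-maximal effect; 0% = enzyme with vehicle and -100% = no enzyme basal signal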
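qHTS titration in buffer at pH 5.0. Alpha-galactosidase activity in spleen homogenate was measured via 4-methylumbelliferone release from 1 mM fluorogenic substrate after 40 min at 37C and a pH 10 stop. AC50 came from Hill fits of control-normalized data.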
GAA spleen mod – qHTS Assay for Inhibitors and Activators of Human alpha-Glucosidase From Spleen Homogenate; human spleen homogenate, 4-MU-alpha-glucoside fluorescence; Potency, µM (series often up to 79.9 µM), for the others: at the highest dose activity change, negative = inhibition, actives largely listed as inhibitors; actives 0.006% (n = 240,000);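 also: potency is read from the fitted curve at half-maximal effect; 0% = enzyme with vehicle and -100% = no enzyme basal signal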
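Human spleen homogenate (1 ug) incubated with compounds and 1 mM 4-methylumbelliferyl-alpha-D-glucopyranoside in pH 5.0 citrate/phosphate buffer, 37 C, 40 min. Stopped at pH 10; 4-MU fluorescence (Ex 365/Em 440 nm); AC50 by Hill fit.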
GAA glycogen – qHTS Assay for Inhibitors and Activators of Human alpha-Glucosidase Cleavage of Glycogen; recombinant GAA, glycogen substrate, Amplex Red glucose oxidase fluorescence; Potency, µM (series often up to 76.4 µM), inactives show at the highest dose activity change, negative = inhibition, most hits filed as inhibitors; actives 0.38% (n = 300,000);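 also: potency is read from the fitted curve at half-maximal effect; 0% = full enzyme reaction and -100% = no-enzyme basal signal; the screen sought inhibitors and activators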
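Recombinant human alpha-glucosidase (4 nM final) hydrolysed bovine liver glycogen (30 ug) for 40 min at 37 C in pH 5.0 citrate/phosphate with 0.01% Tween-20. Released glucose detected by glucose oxidase/Amplex Red, Ex 573/Em 610 nm. Compounds up to 77 uM; AC50 from Hill fits.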
GLA inh pH 4.5 – qHTS Assay for Inhibitors of Human alpha-Galactosidase at pH 4.5. activity change, negative = inhibition, % at 105 µM. 230,000 tested, under 10 active. AID 1467, 2008. Alpha-galactosidase A (Homo sapiens), P06280. purified enzyme, 4-MU-alpha-Gal fluorescence, pH 4.5;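 also: 0% = full activity with enzyme and -100% = basal without enzyme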
Target sequence (P06280 whole entry, looked up): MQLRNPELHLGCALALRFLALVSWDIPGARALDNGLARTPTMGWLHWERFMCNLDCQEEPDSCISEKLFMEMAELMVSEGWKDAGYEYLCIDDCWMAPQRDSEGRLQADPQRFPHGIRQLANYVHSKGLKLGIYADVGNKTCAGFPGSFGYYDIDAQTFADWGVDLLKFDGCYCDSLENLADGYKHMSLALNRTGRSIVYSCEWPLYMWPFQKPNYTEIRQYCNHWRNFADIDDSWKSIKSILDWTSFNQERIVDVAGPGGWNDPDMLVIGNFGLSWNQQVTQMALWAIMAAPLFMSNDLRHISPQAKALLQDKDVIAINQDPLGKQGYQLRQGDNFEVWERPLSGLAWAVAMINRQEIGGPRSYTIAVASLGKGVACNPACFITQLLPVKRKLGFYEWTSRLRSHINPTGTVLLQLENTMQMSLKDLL
N370S GC – qHTS Assay for Inhibitors and Activators of N370S glucocerebrosidase as a Potential Chaperone Treatment of Gaucher Disease; N370S GC spleen homogenate, 4MU-glucoside fluorescence; Potency, µM (series often up to 59.4 µM), for the others: top-dose activity change, negative = inhibition, usual class: inhibitors; actives 0.092% (n = 330,000); AID 2101, 2009;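 also: potency is read from the fitted curve at half-maximal effect; 0% = full enzyme activity and -100% = no enzyme basal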
Active calls of the source: *; ? = inconclusive; / = not tested or not shown; ! = not confirmed by another sample; [ ] = another dose, or the depositor's remark. Calls follow the shape of the dose curve; as a rule, active = well fitted curve in the direction sought with a large enough effect; inconclusive = small, poorly fitted or top-dose-only effect, or another doubt; inactive = no such curve, though single readings can be large; an effect the other way counts as inactive or inconclusive.

SMILES | GAA inh | aGal spleen mod | GAA spleen mod | GAA glycogen | GLA inh pH 4.5 | N370S GC
CC(C)(C)C(=O)OCCNc1nc(-c2ccccc2)nc2ccccc12 | -11% | -9% | 3% | -1% | -4 | 0.89µM*
N=c1c2c(-c3ccccc3)c(-c3ccccc3)n(Cc3ccco3)c2ncn1CCCN1CCOCC1 | -5% | -3% | -5% | -6% | -12 | -24%
COC(=O)Nc1ccc(S(=O)(=O)Nc2ccc(O)cc2)cc1 | -1% | -1% | -1% | 32µM* | 6 | -3%
Cc1ccccc1CNC(=O)Nc1cccs1 | 5% | 5% | 0% | ? | -23 | 7%
O=C(C1=C[C@@H](c2ccc(C(F)(F)F)cc2)C[C@@H](OCc2ccc(CO)cc2)O1)N1CCN(Cc2ccccc2)CC1 | / | 2% | 1% | 2% | -5 | 13µM*
Cc1oc2c(O)c(O)ccc2c(=O)c1-c1cnn(-c2ccccc2)c1 | -15% | 10% | -13% | 5.6µM* | 2 | 7%
Fc1ccccc1NC(=S)NNc1ncc(C(F)(F)F)cc1Cl | -10% | 1% | -1% | 28µM* | 2 | -2%
CC(C)c1ccc(NC(=S)Nc2cccc3ccccc23)cc1 | / | / | / | 40µM* | / | -13%
Cc1cc(C(C#N)c2cccc(Cl)c2)n2ncnc2n1 (centres undefined) | 5% | 3% | -5% | ? | 5 | -3%
COc1ccc(N=C2C(=O)Nc3ccccc32)cc1 | 5% | 10% | 1% | ? | -6 | 7%
C#CCOCCOCCOCCNc1nc(N2CCN(C(=O)CCCCCCCCCCNC(=O)Cn3cc(CCCCCN)nn3)CC2)nc(N2CCN(C(=O)CCCCCCCCCCNC(=O)[C@H]([C@@H](C)CC)n3cc(CCCCN=C(N)N)nn3)CC2)n1 | / | / | / | / | / | 18µM*
N=c1c2c(-c3ccccc3)c(-c3ccccc3)n(Cc3ccco3)c2ncn1CCCn1ccnc1 | -9% | -4% | -2% | -2% | ? | 3.2µM*
COC(=O)CNC(=O)C1CCN(S(=O)(=O)c2cccc3nsnc23)CC1 | / | / | / | 11µM*! | / | -27%
Cc1ccc(-c2ccc(NC(=O)C3C4C=CC(C4)C3C(=O)O)cc2)o1 (centres undefined) | 7% | 0% | -3% | 40µM* | -3 | /
Cc1ccc(-c2nc3ncccn3c2NC2CCCCC2)o1 | -2% | -1% | -8% | 28µM* | -2 | -26%
Nc1[nH]nc2nc3ccccc3cc12 | -1% | 6% | -4% | ? | -1 | 9%
O=[N+]([O-])/C(=C\Nc1ccccc1Cl)S(=O)(=O)c1ccccc1 | 6% | 14% | -6% | -11% | 9 | 16%
O=C(NNc1nc2c(F)cc(F)cc2s1)C1=COCCO1 | 1% | 6% | 13% | 4.4µM* | -7 | -2%
Fc1ccccc1-c1nc(NCc2ccco2)c2ccccc2n1 | 4% | -4% | 1% | -15% | 0 | 11µM*
O=C1Cc2ccccc2C(=O)N1OCc1ccc(Cl)cc1Cl | 4% | -8% | -4% | 25µM* | 0 | -6%
COc1cccc([C@@H]2Oc3ccc(OC)cc3C(=O)[C@H]2OC(=O)NCCc2ccc(OC)c(OC)c2)c1 | / | -1% | -8% | / | 5 | -5%
Cc1cc(O)c(/C=N/Nc2ccccc2Cl)c(=O)o1 | -1% | 9% | -4% | 25µM* | -4 | -2%
CCOc1ccc(NC(=O)CC2SC(=O)N(c3ccccc3)C2=O)cc1 (centres undefined) | -6% | 10% | -3% | 20µM* | 1 | 2%
O=C(OCCN=C1NS(=O)(=O)c2ccccc21)C1CC(=O)N(c2ccc3ccccc3c2)C1 (centres undefined) | ? | 3% | -5% | -2% | -3 | 3.5µM*
O=C(N/N=C/C1CC=CCC1)c1cc(Br)ccc1O (centres undefined) | 4% | -3% | -5% | ? | -4 | -3%
SMILES | GAA inh | aGal spleen mod | GAA spleen mod | GAA glycogen | GLA inh pH 4.5 | N370S GC
O=C(NC(=S)Nc1cccc2c(O)cccc12)c1ccccc1[N+](=O)[O-] | / | / | / | 10µM* | / | -9%
O=C1CC(c2ccc(O)c(O)c2)Oc2c1ccc(O)c2O (centres undefined) | / | -1% | -2% | 11µM* | 3 | -6%
C=CC(C)(C)c1[nH]c2ccccc2c1C1=C(O)C(=O)C(c2c[nH]c3c(CC=C(C)C)cccc23)=C(O)C1=O | / | -1% | 2% | / | 0 | -8%
Cc1cccc(-c2nc(Nc3ccc(N4CCOCC4)cc3)c3ccccc3n2)c1 | -11% | -3% | -3% | -5% | -8 | 2.8µM*
Cc1cc(-c2ccccc2)nc2[nH]n(-c3ccccc3)c(=O)c12 | 0% | 0% | -2% | 35µM* | 4 | -4%
O=C(O)C(S)[C@@H](S)C(=O)O (some centres undefined) | / | 23% | 11% | / | 1 | 10%
COC(=O)[C@@H](N)Cc1ccc(O)c(O)c1 | / | 11% | 2% | / | -2 | -2%
CC(=O)N1CCN(CC(=O)Nc2cc([N+](=O)[O-])ccc2Cl)CC1 | 4% | 4% | 3% | 0% | -2 | -9%
c1ccc(-c2ccc3c(c2)NCCN3)cc1 | / | -9% | -5% | 8.9µM* | 6 | -12%
CC1CCCC(NC(=O)c2ccncc2)C1C (centres undefined) | / | / | / | 13%[76.3 µM] | / | -3%
Cc1cc2c(c(=O)n1Cc1ccccc1)C1O[C@](c3ccsc3)(Cc3cc(C#N)ccc31)O2 | / | / | / | 2%[15.3 µM] | / | -7%[12.8 µM]
CC1CCC/C(=N/Nc2ccc([N+](=O)[O-])cc2[N+](=O)[O-])C1 (centres undefined) | -12% | 7% | 2% | 16µM* | -17 | -3%
COC(OC)[C@@H](C)[C@H](OC)[C@@H](C)[C@H](OC)c1ccccc1 | / | 27%[17.5 µM] | 5%[17.4 µM] | / | / | 13%[12.8 µM]
CC[C@H](C)[C@H](NC(=O)[C@H](Cc1ccc(O)cc1)NC(=O)[C@@H]1CCCN1C(=O)[C@H](CCCCN)NC(=O)[C@@H](N)CCCCN)C(=O)N[C@@H](CC(C)C)C(=O)O | / | -4% | 1% | / | / | -10%
COc1cc(CNCCc2c[nH]c3ccccc23)ccc1OCc1ccc(F)cc1 | -2% | -9% | -5% | 2% | -11 | 16µM*
CCOC(=O)c1c(C)oc2c1cc(O)c1ccccc12 | 1% | -2% | -13% | ? | -13 | 12%
